High-throughput results from PubChem.
The list is not random: actives were taken first. Their share in the collection is about 19%.
TDP1 cell CPT: growth inhibition of DT40 Tdp1-/-;hTDP1 cells with camptothecin (screen for TDP1 inhibitors). 12% of 420,000 active. chicken DT40 Tdp1-/-;hTDP1 cells + 20 nM CPT, ATP luminescence, 48 h. Potency, µM (top dose mostly 46.2 µM), without a hit: top-dose activity change, negative = growth inhibition, actives largely listed as inhibitors; note: potency is the fitted concentration of half-maximal effect; nearly all actives have a fitted effect of over 55% in size
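Cell growth measured by CellTiter-Glo luminescence after a minimum 48 h, 37 C compound exposure with 20 nM CPT in Tdp1-knockout DT40 cells stably expressing hTDP1, seeded 400/well; qHTS titration format.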
IL1B secr inh: blocks inflammasome-driven IL-1 beta release. 4.7% of 360,000 active. THP-1 LPS/ATP IL-1B secretion, AlphaLISA, 16 h; active compounds read low. AID 743279. activity change, % at 57.5 µM; in the data active = activity change below about -50%; inconclusive = mostly about -30% to -49%
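Secreted IL-1B measured by AlphaLISA bead assay after 16 h compound exposure of THP-1 cells; compounds (final up to 57.5 uM) added 1 h before LPS (250 ng/mL) and ATP (1.25 mM) stimulation; lower signal means less secretion.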
HT1080 IDH1KD tx: kills HT-1080 cells with IDH1 knockdown; HT-1080 IDH1 knockdown viability, ATP luminescence, 48 h; Potency, µM (top dose mostly 46.1 µM), without a hit: at the top dose activity, negative = toxicity, most hits filed as cytotoxic; 2% of 360,000 active; AID 686971;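 note: potency is the fitted concentration of half-maximal effect; 0% = DMSO wells and -100% = cell-free medium wells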
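In this qHTS, HT-1080 cells depleted of IDH1 are exposed for 48 h at 37 °C to compound titrations. Toxicity is scored from CellTiter-Glo luminescence, with DMSO as full viability and medium alone as none.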
DT40 TDP1 no CPT: qHTS for Inhibitors of human tyrosyl-DNA phosphodiesterase 1 (TDP1): qHTS in cells in absence of CPT. DT40 Tdp1-/- hTDP1 cells, no CPT, ATP luminescence, 48 h. Potency, µM (doses to about 46.2 µM), without a hit: at the highest dose activity change, negative = growth inhibition, most hits filed as inhibitors. 15% of 420,000 active; note: potency is the fitted concentration of half-maximal effect; nearly all actives have a fitted effect of over 55% in size
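Stably hTDP1-transfected Tdp1-null chicken DT40 cells were treated with library compounds minus camptothecin and grown for at least 48 hr at 37 °C, after which cellular ATP was quantified by luminescence.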
HT1080-NT tox: kills 2HG-producing HT-1080-NT fibrosarcoma cells; HT-1080-NT fibrosarcoma viability, CellTiter-Glo ATP luminescence, 48 h; 1.6% of 360,000 active; Potency, µM (highest dose often 46.1 µM), for the others: top-dose activity, negative = less viability, hits mostly cytotoxic; AID 686970;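 note: NT is the 2HG producing partner of a matched IDH1 knockdown line; potency is the fitted concentration of half-maximal effect; 0% = DMSO-treated cells and -100% = media-only wells without cells; nearly all actives have a fitted effect of over 55% in size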
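HT-1080-NT; 750 cells/well; 5% FBS RPMI; 48 h compound, 37 degrees C; CellTiter-Glo luminescence; curve fitting and curve-class assignment.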
* marks the source's active call; other numbers are inactive results; ? = inconclusive; nt = no result shown; [ ] = remark or other dose. Unless noted, calls come from the whole dose curve; as a rule, active = well fitted curve in the direction sought with a large enough effect; inconclusive = small, poorly fitted or top-dose-only effect, or another doubt; inactive = no such curve, though single readings can be large; an effect the other way counts as inactive or inconclusive. Unless noted, % is set by controls: 0 for no effect and ±100 for the full control effect.

SMILES	TDP1 cell CPT	IL1B secr inh	HT1080 IDH1KD tx	DT40 TDP1 no CPT	HT1080-NT tox
CCOC(=O)N1CCC(N2Cc3cccc(C(=O)Nc4ccc(F)cc4)c3C2=O)CC1	-12%	1	-1%	?	1%
O=[N+]([O-])c1ccc(Oc2ccc(OCc3ccccc3)cc2)nc1	-2%	-80*	-13%	-7%	2%
Cc1cccc(C)c1NC(=O)C(c1ccccc1F)n1c(=O)c(-c2ccccc2)nc2ccccc21 (centres undefined)	?	-5	-13%	21µM*	-17%
CCCCNC(=O)c1onc(CSc2ccc(F)c(F)c2)c1C(=O)NCCCC	16µM*	-16	6%	?	1%
Cc1sc2c(c1C)c(=O)n(CCc1ccccc1)c(=O)n2Cc1ccc(C(C)(C)C)cc1	6%	nt	nt	-13%	nt
COC1OC2COC(c3ccccc3)OC2C2OC(c3ccccc3)OC12 (centres undefined)	-29%	32	5%	?	1%
O=C(NNC1=C(C(=O)C(F)(F)F)CCC1)c1cccc(O)c1	?	20	18µM*	?	?
COc1ccc2[nH]c(=O)c(CNc3cccc(C)c3)cc2c1	13µM*	15	-13%	12µM*	1%
Cc1ccsc1C(=O)N1CCC1(C)C(=O)NCCC#N (centres undefined)	1%	15	18%	-9%	21%
CCc1c(C)sc(NC(=O)C2CC(c3c(F)cccc3Cl)=NO2)c1C#N (centres undefined)	16µM*	-18	-16%	?	0%
COc1ccccc1CNC(=O)Cn1ncn2c(cc3sccc32)c1=O	6%	nt	nt	-15%	nt
Cc1cccc(NC(=O)c2cc([N+](=O)[O-])ccc2N2CCCCC2)n1	?	12	1%	?	-5%
COc1cccc(Cl)c1NC(=O)N1CCN(c2cc(C)nc3ccccc23)CC1	16µM*	-71*	?	?	-27%
COc1ccccc1/C=C/C(=O)OCC(=O)NC1CCCCCCC1	-24%	12	8%	-25%	11%
CC(C)N1CCc2c(sc(NC(=O)CCc3ccccc3)c2C(N)=O)C1	-2%	?	-3%	-7%	-3%
CCN(C(=O)C1CCN(c2nc(-c3ccc(OC)cc3)no2)CC1)c1ccc(OC)cc1	?	23	-4%	16µM*	-22%
CC[C@]12c3[nH]c4ccc(OC)cc4c3CCN1C(=O)C(CC(=O)NCc1ccc(OC)c(OC)c1)C[C@@H]2C(=O)N1CCN(C(=O)C2CC2)CC1 (some centres undefined)	-22%	-5	6%	-15%	5%
CC1=NNC(=O)C1C(c1ccc(Cl)cc1)C(C#N)C#N (centres undefined)	0%	nt	-20%	?	0%
CN1C(=O)C2(N=c3ccccc3=N2)c2ccccc21	?	8	?	15µM*	?
CCN(CC)S(=O)(=O)c1cccc(C(=O)NCC2CCCCC2)c1	?	-29	-10%	21µM*	-17%
O=C1c2ccccc2C(=O)c2c(NCCCN(CCO)CCO)cccc21	?	-103*	?	21µM*	21µM*
O=C(COC(=O)/C=C/C(=O)OCC(=O)NC12CC3CC(CC(C3)C1)C2)NC12CC3CC(CC(C3)C1)C2	13µM*	-93*	?	15µM*	?
Cc1ccc(Cn2cc(CCC(=O)NC3CCCCC3)c3ccccc32)cc1	?	nt	nt	15µM*	nt
CCCn1c(SCN2C(=O)c3ccccc3C2=O)nc2cc(Cl)ccc2c1=O	21µM*	5	0%	23µM*	-5%
CCCCc1nn2c(=O)cc(COC(=O)c3ccccc3NC(=O)c3cccs3)nc2s1	-10%	nt	nt	-7%	nt
SMILES	TDP1 cell CPT	IL1B secr inh	HT1080 IDH1KD tx	DT40 TDP1 no CPT	HT1080-NT tox
Cn1c(C(=O)NCc2cccc(F)c2)cc2cc(S(=O)(=O)N3CCCCC3)ccc21	?	nt	nt	23µM*	nt
CCCn1c(NC(=O)CSCC(=O)Nc2cc(C)on2)nc2ccccc21	-22%	12	1%	?	-6%
COCCn1nnnc1C(c1ccc(C)cc1)N1CCN(Cc2ccc3c(c2)OCO3)CC1 (centres undefined)	16µM*	-14	10%	?	6%
Cc1ccc(NC(=O)C2CCN(S(=O)(=O)c3ccc4c(c3)CCCN4C(=O)C3CCC3)CC2)cc1	16µM*	nt	nt	?	nt
COc1ccc(C2/C(=C(/O)c3ccc(F)cc3)C(=O)C(=O)N2CCCN(C)C)cc1 (centres undefined)	13%	0	0%	-2%	19%
COc1ccc(C(=O)N2CC(=O)Nc3ccccc32)cc1S(=O)(=O)N1CCCC1	0%	27	-26%	?	-25%
O=C(CN(Cc1ccc(F)cc1)S(=O)(=O)c1ccc(S(=O)(=O)N2CCOCC2)cc1)Nc1ccccc1	-15%	28	0%	-11%	2%
CCOC(=O)C1=C(C)NC(C)=C(C(=O)OCC)C1C(=O)OCC(=O)N1c2ccccc2CC1C (centres undefined)	?	?	-3%	18µM*	-18%
COc1ccc(C)c2sc(N(Cc3cccnc3)C(=O)CCc3ccccc3)nc12	?	nt	nt	15µM*	nt
COc1cccc(NC(=O)COC(=O)CCC(=O)c2cccs2)c1	-8%	0	0%	-7%	1%
CC(C)(C)c1ccc(C(=O)COC(=O)CN2C(=O)NC3(CCCC3)C2=O)cc1	?	7	2%	-21%	0%
COc1ccc(N2CCN(C(=O)C3CCCN(S(=O)(=O)c4ccc5c(c4)oc(=O)n5C)C3)CC2)cc1 (centres undefined)	12µM*	32	-7%	10µM*	13%
O=C(Nc1cccc(N2CCC(NCc3cnn(-c4cccc(F)c4)c3)CC2)c1)c1ccncc1	-7%[9.04 µM]	nt	nt	?	nt
O=C(NC(=S)Nc1ccc(CN2CCCCC2)cc1)c1cc2ccccc2o1	23µM*	-5	12%	21µM*	-1%
COC(=O)c1c(-c2ccc(F)cc2)csc1NC(=O)C1CCCO1 (centres undefined)	?	-18	-9%	?	-9%
COc1cccc(/C=C/c2nc3ccccc3nc2/C=C/c2cccc(OC)c2OC)c1OC	8.9µM*	nt	nt	2.8µM*	nt
O=C(NCc1cccs1)C1CC(=O)N(c2ccccc2)C1 (centres undefined)	8%	8	12%	1%	1%
COc1ccccc1CNC(=O)CCNS(=O)(=O)/C=C/c1ccc(C)cc1	-8%	-55*	3%	-15%	3%
